# From PubChem BioAssay
# The list is not random: actives were taken first. Their share in the collection is about 7.4%.
# SNCA expr inhib: Primary qHTS assay for inhibitors of alpha-synuclein gene (SNCA) expression | Potency, µM (series often up to 57.2 µM), inactives show at the highest dose activity change, negative = inhibition, hits mostly inhibitors | 140,000 tested, 0.17% active | AID 1671194, 2021 | HEK-293 SNCA-luciferase knock-in, luminescence, 24 h;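 also: plate controls were DMSO cells for no effect and cell-free wells for full effect; nearly all actives have a fitted effect of over 45% in size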
# HEK293 viab: GF-AFC viability counterscreen for inhibitors of alpha-synuclein gene (SNCA) expression. HEK-293-SNCA-luc viability, GF-AFC fluorescence, 24 h. Potency, µM (highest dose often 57.1 µM), without a hit: at the top dose activity change, negative = cytotoxicity, actives largely listed as cytotoxic. 150,000 tested, 0.12% active;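 also: 0% = DMSO-treated cells and -100% = medium-only wells without cells; nearly all actives have a fitted effect of over 30% in size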
#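 HEK-293-SNCA-luc cells (1500/well) plated 24 h, then exposed 24 h to a dilution series; GF-AFC added 30 min at 37C, fluorescence 405/540 nm; normalised to medium-only and DMSO wells, Hill fit.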
# HEK293 tox: Cytotoxic Profiling in HEK 293 Cell Line of Diverse Libraries Using Quantitative High-Throughput Screening; 94,000 tested, 6.6% active; Potency, µM (highest dose often 115 µM), inactives show top-dose activity change, negative = cytotoxicity, most hits filed as inhibitors; HEK 293 viability, ATP luminescence (CellTiter-Glo), 48-72 h; also: nearly all actives have a fitted effect of over 60% in size
#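 CellTiter-Glo luminescence (cellular ATP) was read after 48 or 72 hr of compound exposure at 37 degree Celsius. Cells were HEK 293 plated at 250 cells/well.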
# NIH3T3 tox: Cytotoxic Profiling in NIH 3T3 Cell Line of Diverse Libraries Using Quantitative High-Throughput Screening. NIH 3T3 viability, CellTiter-Glo ATP luminescence, 48-72 h. Potency, µM (top dose mostly 96.7 µM), inactives show at the top dose activity change, negative = cytotoxicity, actives largely listed as inhibitors. 94,000 tested, 4.3% active. AID 1345082, 2018; also: nearly all actives have a fitted effect of over 55% in size
#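 First NIH 3T3 cells are plated at 400 cells/well; next compound is pinned in; then plates incubate 48 or 72 hr at 37 °C; finally CellTiter-Glo is added and luminescence read after 10 min.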
# Luciferase inh: Firefly luciferase inhibition profiling of diverse chemical library using quantitative high-throughput screening. Luciferin 4-monooxygenase (Photinus pyralis), P08659. purified P. pyralis luciferase, luminescence, biochemical. Potency, µM (doses to about 115 µM), usual class: inhibitors. 76,000 tested, 2.5% active; also: nearly all actives have a fitted effect of over 65% in size
# Target sequence (P08659 whole entry, looked up): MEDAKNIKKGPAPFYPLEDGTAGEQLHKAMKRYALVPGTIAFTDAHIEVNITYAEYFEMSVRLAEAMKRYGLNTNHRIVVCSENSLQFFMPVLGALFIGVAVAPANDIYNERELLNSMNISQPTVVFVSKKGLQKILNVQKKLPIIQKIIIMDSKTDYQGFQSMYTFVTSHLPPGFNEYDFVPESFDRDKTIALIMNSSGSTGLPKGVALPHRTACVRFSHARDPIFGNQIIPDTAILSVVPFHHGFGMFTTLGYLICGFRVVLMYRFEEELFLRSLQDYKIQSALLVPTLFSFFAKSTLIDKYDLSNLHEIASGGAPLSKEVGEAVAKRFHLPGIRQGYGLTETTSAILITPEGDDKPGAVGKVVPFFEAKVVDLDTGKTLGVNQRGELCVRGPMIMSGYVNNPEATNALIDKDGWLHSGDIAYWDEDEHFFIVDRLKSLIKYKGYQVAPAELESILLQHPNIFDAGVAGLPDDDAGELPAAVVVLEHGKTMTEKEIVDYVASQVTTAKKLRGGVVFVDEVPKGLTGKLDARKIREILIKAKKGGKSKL
#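 Inhibitors were tested against purified firefly luciferase in a biochemical, low-substrate format (both substrates at 10uM) and luminescence measured with a CCD imager.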
# hNpr1 antagonist: Natriuretic polypeptide receptor (hNpr1) antagonism - Primary qHTS | Atrial natriuretic peptide receptor 1 (Homo sapiens), P16066 | HEK293 hNpr1 GloSensor cGMP, ANP-stimulated luminescence | Potency, µM (top dose mostly 46.3 µM), without a hit: top-dose activity change, negative = inhibition, hits mostly inhibitors | 76,000 tested, 1.6% active | AID 1347048, 2019; calls by dose curve; also: nearly all actives have a fitted effect of over 60% in size
#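 Compound pre-incubated 30 min at room temperature on GloSensor-loaded HEK293 cells stably carrying hNpr1 and the pGS-40F cGMP biosensor. Stimulation uses hNppA at 0.1 nM final; luminescence is taken at baseline and 20 min post-agonist.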
# Numbers without * were called inactive; i = inactive; ? = inconclusive; . = not tested or not shown; [ ] = remark or other dose. Unless noted, calls follow the shape of the dose curve; as a rule, active = well fitted curve in the direction sought with a large enough effect; inconclusive = small, poorly fitted or top-dose-only effect, or another doubt; inactive = no such curve, though single readings can be large; an effect the other way counts as inactive or inconclusive. Unless noted, % is scaled to controls: 0 for no effect and ±100 for the full control effect; potency is read from the fitted curve at half-maximal effect.
SMILES,SNCA expr inhib,HEK293 viab,HEK293 tox,NIH3T3 tox,Luciferase inh,hNpr1 antagonist
Cc1nn(-c2ccc(C(C)C)cc2)c(C)c1[C@@H]1C=C[C@@H](NCc2ccc(F)cc2)C1,?,?,8.9µM*,7.1µM*,22µM*,?
Cn1cccc1C(=O)NC1CCCN(c2cc(-c3ccc(Cl)cc3)[nH]n2)C1 (stereo unspecified),8%,-16%,40µM*,40µM*,?,-30%
CC1=C[C@@H](CN2CCOCC2)[C@H](C(C)C)C[C@H]1Cc1nnc(-c2ccccc2)o1,-9%[87.6 µM],-23%[87.6 µM],89µM*,?,i,-8%[70.6 µM]
Cc1ccc(CN2CC[C@H](c3nc4ccc(C)cc4[nH]3)C2)cc1,33%[87.6 µM],-6%[87.6 µM],?,?,i,-14%[70.6 µM]
O=C(c1cccnc1)N1CC(Oc2ccc(-c3noc(-c4ccccc4)n3)cc2)C1,2%,?,?,-15%,?,11µM*
O=C(C[C@@H]1CCNC[C@@H]1Cc1cc(COc2ccccc2)on1)N1CCOCC1,6%[87.6 µM],-2%[87.6 µM],-25%[172 µM],-12%[174 µM],i,5%[70.6 µM]
COc1cccc(N2C(=O)NC(=NC3CCCCC3)C23CCN(CC2CCCCC2)C3)c1 (stereo unspecified),?,?,?,-21%,.,.
Cc1nn2c(c1-c1ccccc1Oc1ccccc1)N(C(=O)c1ccccc1)CCC2,?,?,56µM*,45µM*,i,-25%[70.6 µM]
COc1ccc2[nH]c3c(c2c1)CCN(C)C31CCN(C(=O)c2cccn2C)CC1,0%,5%[12.5 µM],?,-24%,i,1%
C[C@H]1CCCN1C(=O)c1nnc(COc2ccc(Cl)cc2)n1-c1ccccc1,?,?,79µM*,3.2µM*,i,-15%[70.6 µM]
Cc1cccc(N2CCN(c3ncnc4c3cnn4-c3ccc(Cl)cc3)CC2C)c1 (stereo unspecified),?,10%,.,.,.,.
O=C(C1CCCN1c1nccc(Nc2ccccc2F)n1)N1CCC(c2ccccc2)CC1 (stereo unspecified),-14%,2%[12.5 µM],?,?,.,.
COc1cc(C(=O)NC2CCCN(c3cc(-c4ccccc4)[nH]n3)C2)cc(OC)c1OC (stereo unspecified),39%,-14%,?,?,35µM*,-10%
CCNC(=O)N[C@H]1CO[C@H]2[C@@H]1OC[C@@H]2Nc1nccc(-c2ccc(-c3ccccc3)cc2)n1,-3%,-11%,10µM*,-29%,?,11µM*
COc1ccc(F)cc1-c1ccc(CN2CCC(N[S+](=O)([O-])c3c(C)noc3C)C2)cc1 (stereo unspecified),.,.,45µM*,?,.,.
COc1ccccc1Nc1ccnc(N2CCC(N[S+](=O)([O-])c3ccccc3)CC2)n1,-22%,-21%,32µM*,32µM*,.,.
COc1ccc(CNc2ncnc3c2c(-c2ccccc2)cn3-c2cccc(C)c2)cc1,?,-3%,.,.,.,.
O=C(Nc1ccc(F)cc1F)c1cc(-c2ccc[nH]2)n[nH]1,203%,4%,?,-24%,14µM*,2%
O=C(NCc1ccncc1)c1ccc2nccn2c1,5%,12%,-2%,-19%,i,0%
COc1ccc(NC(=O)C2CCc3nnc(CN[S+](=O)([O-])c4ccccc4Cl)n32)cc1 (stereo unspecified),2%,-5%,-1%,-13%,.,.
O=C(CCC1CCCC1)N1CC[C@@H]2COCCN(Cc3ccncc3)[C@@H]2C1,33%,?,?,?,.,.
COc1ccc(S(=O)(=O)Nc2ccc3n(c2=O)C[C@H]2C[C@@H]3CN(C(=O)Nc3cc(OC)cc(OC)c3)C2)cc1,4%,-13%,-2%,50µM*,i,1%
COc1cccc(-c2ncc3c(n2)OCCN(c2ccccc2)C3=O)c1OC,59%[87.6 µM],3%[87.6 µM],?,79µM*,?,-9%[70.6 µM]
O=C(C1CC1)N1CCC(O)(c2csc(CN3CCc4ccccc4C3)n2)CC1,-16%[87.6 µM],0%[87.6 µM],?,?,i,4%[70.6 µM]
CCc1nc2c(c(-c3ccc(Cl)cc3)n1)CN(Cc1cccc3ccccc13)CC2,?,-12%,79µM*,32µM*,i,0%
SMILES,SNCA expr inhib,HEK293 viab,HEK293 tox,NIH3T3 tox,Luciferase inh,hNpr1 antagonist
O=C(NC1CCCc2c1cnn2-c1ccc(F)cc1F)c1c(F)cccc1Cl (stereo unspecified),9%,-5%,35µM*,?,i,?
O=C(c1ccccc1)N1CCN(c2nccc(Nc3ccccc3Cl)n2)CC1,-7%,12%,?,?,.,.
COC(=O)C1=C(C)N=C2SC=C(CC(=O)N3CCCC3)N2C1c1ccccc1Cl (stereo unspecified),37%,12%,?,-10%,i,-19%
CC(C)C(=O)N[C@H]1C[C@@H](Cc2cc(CN3CCOCC3)on2)C1(C)C,2%[87.6 µM],2%[87.6 µM],-12%[172 µM],-11%[174 µM],i,4%[70.6 µM]
O=C(NC1CCCCCC1)C1CCc2nnc(CN[S+](=O)([O-])c3ccccc3Cl)n21 (stereo unspecified),17%,-28%,-6%,-24%,.,.
CC(C)CN(CCCNC(=O)CN1C(=O)COc2ccc(S(=O)(=O)N3CCCCCC3)cc21)CC(C)C,28µM*,9%,.,.,.,.
CC(=O)Nc1cccc(-c2ncc3c(n2)OCCN(Cc2ccccc2)C3=O)c1,15%[87.6 µM],2%[87.6 µM],?,?,?,-1%[70.6 µM]
CCCNC(=O)N1CCCCCC1CN1CCC(C)CC1 (stereo unspecified),-6%,6%,-26%,-20%,.,.
COC(=O)[C@@H]1Cc2c([nH]c3ccccc23)[C@H]2C[C@H](NCCNC(C)=O)C[C@@H](c3ccccc3)N21,30%,-7%,89µM*,?,i,-1%
O=c1nc(-c2ccccn2)sc2ccccc12,.,-13%,.,.,.,.
COc1ccc(C(=O)NCCNC(=O)c2cccc(-c3cc(F)ccc3OC)c2)cc1,1%,-19%,40µM*,?,.,.
Cc1nc(C)c(C(=O)N2CC(Oc3ccccc3-c3nc(C4CC4)no3)C2)s1,1%,-5%,89µM*,?,i,-2%
